Where “and” joins values, the source holds several entries; their conditions need not be identical. Identical values can stand only once. Records with an inconclusive call do not appear. Calls of active or inactive are those of the source. Unless noted, calls come from the whole dose curve; as a rule, active = well fitted curve in the direction sought with a large enough effect; inconclusive = small, poorly fitted or top-dose-only effect, or another doubt; inactive = no such curve, though single readings can be large; an effect the other way counts as inactive or inconclusive.
What was measured:
[1] = target: Cytochrome P450 1A2 (Homo sapiens) (UniProt P05177); experiment: p450-cyp1a2 (AID 410; calls by dose curve; note: potency is the fitted concentration of half-maximal effect)
Outline: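 O-Demethylation of luciferin 6' methyl ether by human CYP1A2 is monitored as luciferase luminescence. Substrate sits at Km (100uM); enzyme is 20nM. Values are scaled to 57 uM furafylline as maximal inhibition.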

[2] = target: Glucocorticoid receptor (Homo sapiens) (UniProt P04150); experiment: GR-EFC Redistribution (AID 451; calls by dose curve; note: potency is the fitted concentration of half-maximal effect); details: CHO-K1 GR-EFC translocation, beta-gal luminescence, 2 h
Outline: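 CHO-K1 cells expressing nuclear EA and GR-ED fragments of b-gal; compounds titrated up to 46 uM final, 2 h at 37 C. GR nuclear translocation read as complemented b-gal luminescence after 1 h RT detection.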

[3] = target: 3',5'-cyclic-AMP phosphodiesterase 4B (Homo sapiens) (UniProt Q07343); experiment: qHTS Assay for Inhibitors of PDE-IV (AID 607; active = well fitted activation curve with a large enough effect in the main read-out, with a control signal flat, not every such curve was filed as active; note: % of control where 0% means no effect)
Outline: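 The readout is membrane depolarisation from a cAMP-sensing CNG channel, detected with a potential dye at ex 535/em 590. Cells were HEK293-derived (endogenous PDE-IV) at 1000 cells/well, titrated up to 22.9 uM final.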

[4] = target: Guanine nucleotide-binding protein G(i) subunit alpha-1 (Homo sapiens) (UniProt P63096); experiment: qHTS Assay for Inhibitors of RGS12 GoLoco Motif Activity (Green Fluorophore) (AID 879);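 note: 0% = labeled peptide with Gαi1 and full inhibition = labeled peptide alone without protein; negative values mean loss of peptide binding seen as reduced polarization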
Outline: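 A drop in FITC polarization marked displacement of the FITC-tagged RGS12 GoLoco peptide (10 nM) from Gαi1 (50 nM). Compounds were incubated 10 min at room temperature in Tris pH 7.5 buffer containing 150 mM NaCl, 0.1 mM GDP and 0.05% NP40; unlabeled peptide titration served as control.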

[5] = target: Cytochrome P450 3A4 (Homo sapiens) (UniProt P08684); experiment: qHTS Assay for Inhibitors and Substrates of Cytochrome P450 3A4 (AID 884); note: nearly all actives have a fitted effect of over 50% in size; note: potency is the fitted concentration of half-maximal effect
Outline: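 Luminescent readout of luciferin produced by CYP3A4 (20 nM) dealkylation of Luciferin-PPXE, 25 uM (its KM). NADPH-driven reaction ran 60 min at RT after 10 min compound preincubation; data scaled to 57 uM ketoconazole as 100% inhibition.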

[6] = qHTS Assay for Identification of Small Molecule Antagonists for NFkB Signaling Pathway (AID 895; active = well fitted inhibition curve with a large enough effect in the signal ratio, with a control signal flat, not every such curve was filed as active; the % refers to the signal ratio; note: % is set by controls: 0 for no effect and ±100 for the full control effect)
Outline: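 ME-180 NFkB-bla cells (beta-lactamase under NFkB response element), plated overnight, treated with compound then 10 pM TNF alpha (about EC50) for 5 hrs at 37 C. LiveBLAzer FRET read at 460/530 nm emission, 405 nm excitation.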

[7] = qHTS Assay for Identification of Small Molecule Antagonists for Thrombopoietin (TPO) Signaling Pathway (AID 918); details: TPO-dependent cell signaling reporter, antagonist mode; note: potency is the fitted concentration of half-maximal effect; nearly all actives have a fitted effect of over 60% in size
Outline: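 Inhibitors of TPO signaling are sought by stimulating IL-3-starved murine Ba/F3 cells (human TPO receptor, Glycoprotein IIb-driven luciferase) with TPO at its EC50 of 26 pM alongside compound. After 24 hrs at 37 C, reporter luminescence is measured.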

[8] = target: Muscarinic acetylcholine receptor M1 (Rattus norvegicus) (UniProt P08482); experiment: qHTS Assay for Antagonists of Acetylcholine Muscarinic M1 Receptor: Kinetic Measurement of Intracellular Calcium Response (AID 943);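 note: Fluo-4 calcium signal as peak divided by basal fluorescence over 4 min; nearly all actives have a fitted effect of over 75% in size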
Outline: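 Antagonism is measured as inhibition of the carbachol-evoked calcium rise in CHO cells transfected with rat M1. Cells are dye-loaded, exposed to compound for 10 min, then stimulated with 100 nM carbachol (EC80).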

[9] = target: Pyruvate kinase (Leishmania mexicana) (UniProt Q27686); experiment: qHTS Validation Assay for Inhibitors of Leishmania Mexicana Pyruvate Kinase (AID 945);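 note: 0% = DMSO only neutral control wells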
Outline: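 Read-out: luminescence from PKLight stop/detection reagent, data normalized to DMSO. Reaction: 0.2 nM E451W LmPYK, 0.5 mM PEP, 0.1 mM ADP, pH 7.2, 1 h room temperature.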

[10] = target: Pyruvate kinase PKM (Homo sapiens) (UniProt P14618); experiment: qHTS Assay for Activators of Human Muscle Pyruvate Kinase (AID 954; active = well fitted curve in the direction sought with a large enough effect, not every such curve was filed as active;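 note: 0% = uninhibited enzyme and -100% = no enzyme or full thiadiazolimine inhibition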)
Outline: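 PKM2, human, >95% pure, 0.1 nM; PEP 0.5 mM (Km), ADP 0.1 mM; 50 mM imidazole pH 7.2, 50 mM KCl, 0.01% Tween 20, 0.05% BSA; 1 h RT; luciferase luminescence readout.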

[11] = target: Alpha-galactosidase A (Homo sapiens) (UniProt P06280); experiment: Counterscreen for Glucocerebrosidase Inhibitors: qHTS Assay for Human alpha-Galactosidase at pH 4.5 (AID 992); note: 0% is about no effect
Outline: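 Fluorogenic 4-MU alpha-D-galactoside (80 uM) hydrolysis, 2 nM enzyme, pH 4.5 citrate buffer + 0.005% Tween-20; 20 min RT; NaOH/glycine pH 10 stop; Ex365/Em440. Compounds titrated 0.7 nM–77 uM; Hill-equation AC50.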

[12] = target: alpha-glucosidase (Oryza sativa, rice) (UniProt Q653V4); experiment: Counterscreen for Glucocerebrosidase Inhibitors: qHTS Assay for Rice alpha-Glucosidase at pH 5.0 (AID 997);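 note: 0% = full activity with enzyme and -100% = basal without enzyme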
Outline: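 Endpoint fluorogenic assay at pH 5.0: compounds (0.7 nM to 77 uM) titrated against 4 nM rice enzyme and 400 uM 4-MU-alpha-glucoside for 20 min at room temperature; NaOH/glycine stop, read ex 365/em 440 nm, Hill-fitted AC50.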

[13] = target: Ubiquitin carboxyl-terminal hydrolase 1 (Homo sapiens) (UniProt O94782); experiment: Inhibitors of USP1/UAF1: Pilot qHTS (AID 504865); note: nearly all actives have a fitted effect of over 35% in size; note: potency is the fitted concentration of half-maximal effect
Outline: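 USP1/UAF1 complex (1nM) preincubated with compound 15 min at room temperature, then Ub-Rho substrate (150nM final) added. Fluorescence read kinetically at 480/540 nm, 6 reads every 60 seconds. Buffer: 50mM HEPES pH 7.8, 0.5mM EDTA, 0.1 mg/ml BSA, 1mM TCEP, 0.01% Tween-20.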

[14] = target: DNA dC->dU-editing enzyme APOBEC-3G (Homo sapiens) (UniProt Q9HC16); experiment: qHTS for inhibitors of Vif-A3G interactions: Validation (AID 588379); note: 0% is about no effect
Outline: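 Yellow fluorescence (Ex 488, Em 500-530) of Vif-coexpressing HeLa A3G-eYFP cells, scanned by Acumen cytometer, reports blocked A3G degradation. Cells plated at 700/well overnight at 37 deg C before compound addition, then a further overnight compound incubation at 37 deg C.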

[15] = test system: Zika virus NS2B-NS3 protease; experiment: Primary screen GU AMC qHTS for Zika virus inhibitors (AID 1347154); note: nearly all actives have a fitted effect of over 70% in size; note: potency is the fitted concentration of half-maximal effect
Outline: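 Unlinked Zika NS2B hydrophilic domain–NS3 protease complex at 25 nM in 10 mM Tris-HCl pH 8.0, 0.01% Tween 20, with an AMC peptide substrate. Fluorescence change (340/450 nm) over 15 min at room temperature, normalized to controls, fitted to 4-parameter Hill.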

[16] = target: Mitogen-activated protein kinase 10 (Mus musculus) (UniProt Q61831); experiment: JNK3 AlphaScreen Assay (AID 530; active = well fitted curve in either direction with a large enough effect, not every such curve was filed as active;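 note: kinase came from lysate of stimulated human HepG2 cells; signal reports phosphorylation of biotinylated GST-cJun 1-79 at Ser73 with 10 µM ATP; % is set by controls: 0 for no effect and ±100 for the full control effect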)
Outline: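 Activity was read by AlphaScreen after JNK3-containing HepG2 lysate (cytokine pre-activated) phosphorylated biotinylated GST-cJun with 10 uM ATP at room temperature. Phospho-Ser73 cJun antibody with Protein-A acceptor beads provided detection.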

[17] = target: Cytochrome P450 3A4 (Homo sapiens) (UniProt P08684); experiment: qHTS Assay for Activators of Cytochrome P450 3A4 (AID 885); note: nearly all actives have a fitted effect of over 65% in size
Outline: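 Activators are scored by enhanced luminescence from CYP3A4 conversion of luciferin-PPXE (25uM, equal to KM) to luciferin, after 60 min at RT with an NADPH-regenerating system.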

[18] = target: Cytochrome P450 2C9 (Homo sapiens) (UniProt P11712); experiment: qHTS Assay for Inhibitors and Substrates of Cytochrome P450 2C9 (AID 883); note: nearly all actives have a fitted effect of over 60% in size
Outline: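 Signal: luciferase luminescence reporting luciferin produced by CYP2C9. Conditions: 10nM enzyme, Luciferin-H 100uM at KM, 25mM KPO4, 37C, 60 min NADPH-driven reaction. Reference: 57uM sulphaphenazole as 100% inhibition.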

[19] = target: Cytochrome P450 2D6 (Homo sapiens) (UniProt P10635); experiment: qHTS Assay for Inhibitors and Substrates of Cytochrome P450 2D6 (AID 891); note: nearly all actives have a fitted effect of over 60% in size
Outline: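 Luminescent read-out of luciferin formed by 5 nM human CYP2D6 demethylating 30 uM Luciferin-ME EGE (Km level) over 60 min at room temperature after NADPH regeneration addition. Data normalized to full inhibition by 1.43 uM quinidine.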

[20] = target: Cytochrome P450 2C19 (Homo sapiens) (UniProt P33261); experiment: qHTS Assay for Inhibitors and Substrates of Cytochrome P450 2C19 (AID 899); note: nearly all actives have a fitted effect of over 60% in size
Outline: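 Signal comes from luciferase acting on luciferin released by CYP2C19-mediated hydroxylation of Luciferin-H EGE, 10uM (KM). Assay mix: 5nM enzyme, 50mM KPO4; 60 min at 37C with NADPH regeneration. Data normalized against 57uM ketoconazole.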

[21] = target: Glucocorticoid receptor (Homo sapiens) (UniProt P04150); experiment: GR-GFP Redistribution (AID 450;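 active = compounds whose dose series gives a full or clear partial fitted curve of increased nuclear translocation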; note: potency is the fitted concentration of half-maximal effect); details: U2OS GR-GFP nuclear translocation, laser cytometry, 2 h
[22] = qHTS for Inhibitors of the vitamin D receptor (VDR): Hit Validation using a Texas Red Assay (AID 602201); details: VDR coregulator binding, Texas Red fluorescence polarization; agonist-bound VDR ligand-binding domain; note: potency is the fitted concentration of half-maximal effect
Outline: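 Fluorescence polarization with 1.5 uM VDR-LBD, LG19078 and 7 nM Texas Red (final). After 2 hours at ambient temperature, read at Ex 595 nm/Em 615 nm.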

[23] = Stat Signaling Pathway (AID 446; active = well fitted curve in either direction with a large enough effect, not every such curve was filed as active;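 note: ME-180 cervical cancer cells given 40 pM IL-6 alongside compound; SIE-controlled beta-lactamase reporter measured as 460/530 nm FRET emission ratio; % is set by controls: 0 for no effect and ±100 for the full control effect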); details: ME-180 (cervical carcinoma) SIE beta-lactamase reporter, IL-6 stimulated, 5 h
Outline: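 Emission at 460 and 530 nm (excitation 405 nm) reports SIE-controlled beta-lactamase in ME-180 cells. Cells received compound with 40 pM IL-6 for 5 hrs at 37 C; data scaled between 300 pM IL-6 and 125 nM JAK-inhibitor controls.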

[24] = qHTS Assay for Identification of Small Molecule Agonists for Thrombopoietin (TPO) Signaling Pathway (AID 917); note: % is set by controls: 0 for no effect and ±100 for the full control effect
Outline: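 First, Ba/F3 cells with human TPO receptor were held overnight without IL-3. Next, compounds and TPO (26 pM final) were added. After 24 hrs at 37 C, luciferase detection reagent was added and luminescence measured following 10 min at room temperature.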

Sequence of Glucocorticoid receptor (Homo sapiens) (P04150 whole entry, looked up, the tested form may be a part): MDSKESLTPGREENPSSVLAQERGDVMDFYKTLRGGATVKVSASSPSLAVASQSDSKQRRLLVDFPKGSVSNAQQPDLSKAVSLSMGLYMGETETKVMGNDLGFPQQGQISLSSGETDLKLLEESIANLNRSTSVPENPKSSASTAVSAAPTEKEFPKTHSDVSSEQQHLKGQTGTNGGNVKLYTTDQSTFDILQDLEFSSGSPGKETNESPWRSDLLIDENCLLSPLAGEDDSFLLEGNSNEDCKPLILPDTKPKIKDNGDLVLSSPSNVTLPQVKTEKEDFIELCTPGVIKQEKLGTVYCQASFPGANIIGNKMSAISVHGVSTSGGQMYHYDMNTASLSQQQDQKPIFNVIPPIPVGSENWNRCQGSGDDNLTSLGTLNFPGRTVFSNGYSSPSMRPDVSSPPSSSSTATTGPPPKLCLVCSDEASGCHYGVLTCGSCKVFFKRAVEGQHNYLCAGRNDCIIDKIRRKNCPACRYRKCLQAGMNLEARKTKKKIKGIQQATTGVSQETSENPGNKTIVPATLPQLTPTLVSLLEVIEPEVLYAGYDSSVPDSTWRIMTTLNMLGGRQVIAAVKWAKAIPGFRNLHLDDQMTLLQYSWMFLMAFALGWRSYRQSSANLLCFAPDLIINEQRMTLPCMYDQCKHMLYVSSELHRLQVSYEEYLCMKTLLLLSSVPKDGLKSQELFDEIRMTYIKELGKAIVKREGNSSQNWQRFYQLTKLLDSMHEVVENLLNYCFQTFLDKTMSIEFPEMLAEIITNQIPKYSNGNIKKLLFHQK
Sequence of DNA dC->dU-editing enzyme APOBEC-3G (Homo sapiens) (Q9HC16 whole entry, looked up): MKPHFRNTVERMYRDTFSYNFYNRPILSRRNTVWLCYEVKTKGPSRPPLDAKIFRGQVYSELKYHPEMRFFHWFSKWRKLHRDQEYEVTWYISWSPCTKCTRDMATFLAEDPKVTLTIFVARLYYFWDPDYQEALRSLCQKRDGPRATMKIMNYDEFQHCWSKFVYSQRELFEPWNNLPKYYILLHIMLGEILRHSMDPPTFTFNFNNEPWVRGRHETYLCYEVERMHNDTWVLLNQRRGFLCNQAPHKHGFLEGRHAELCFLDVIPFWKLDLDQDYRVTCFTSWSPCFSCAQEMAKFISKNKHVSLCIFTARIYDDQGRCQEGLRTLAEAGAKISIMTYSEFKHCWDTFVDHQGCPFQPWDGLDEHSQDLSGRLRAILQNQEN
Sequence of Cytochrome P450 3A4 (Homo sapiens) (P08684 whole entry, looked up): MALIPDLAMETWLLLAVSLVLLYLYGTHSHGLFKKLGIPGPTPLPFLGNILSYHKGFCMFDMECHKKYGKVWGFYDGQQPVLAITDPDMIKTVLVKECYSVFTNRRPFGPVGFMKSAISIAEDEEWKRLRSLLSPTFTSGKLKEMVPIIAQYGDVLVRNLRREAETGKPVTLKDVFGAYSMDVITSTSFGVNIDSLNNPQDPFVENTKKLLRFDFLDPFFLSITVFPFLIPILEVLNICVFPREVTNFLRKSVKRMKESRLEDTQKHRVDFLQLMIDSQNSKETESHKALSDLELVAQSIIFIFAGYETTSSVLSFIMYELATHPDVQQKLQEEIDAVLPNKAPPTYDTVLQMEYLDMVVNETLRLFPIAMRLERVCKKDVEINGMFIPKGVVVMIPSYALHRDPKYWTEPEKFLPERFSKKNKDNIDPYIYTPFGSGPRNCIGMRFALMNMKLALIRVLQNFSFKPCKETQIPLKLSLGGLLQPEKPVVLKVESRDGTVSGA
Sequence of Cytochrome P450 1A2 (Homo sapiens) (P05177 whole entry, looked up): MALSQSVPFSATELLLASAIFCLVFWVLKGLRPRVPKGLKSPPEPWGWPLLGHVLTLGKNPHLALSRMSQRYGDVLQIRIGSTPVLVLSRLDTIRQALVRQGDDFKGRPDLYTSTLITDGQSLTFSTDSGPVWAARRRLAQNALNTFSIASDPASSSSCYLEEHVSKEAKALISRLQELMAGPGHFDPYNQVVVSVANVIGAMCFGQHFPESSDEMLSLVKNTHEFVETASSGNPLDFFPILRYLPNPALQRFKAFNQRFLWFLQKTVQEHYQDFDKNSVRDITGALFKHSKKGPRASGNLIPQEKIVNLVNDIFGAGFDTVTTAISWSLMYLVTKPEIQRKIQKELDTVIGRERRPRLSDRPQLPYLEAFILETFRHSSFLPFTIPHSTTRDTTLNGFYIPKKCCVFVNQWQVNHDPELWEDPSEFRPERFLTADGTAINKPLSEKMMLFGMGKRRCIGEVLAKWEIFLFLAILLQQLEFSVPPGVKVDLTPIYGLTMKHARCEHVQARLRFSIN
Sequence of 3',5'-cyclic-AMP phosphodiesterase 4B (Homo sapiens) (Q07343 whole entry, looked up): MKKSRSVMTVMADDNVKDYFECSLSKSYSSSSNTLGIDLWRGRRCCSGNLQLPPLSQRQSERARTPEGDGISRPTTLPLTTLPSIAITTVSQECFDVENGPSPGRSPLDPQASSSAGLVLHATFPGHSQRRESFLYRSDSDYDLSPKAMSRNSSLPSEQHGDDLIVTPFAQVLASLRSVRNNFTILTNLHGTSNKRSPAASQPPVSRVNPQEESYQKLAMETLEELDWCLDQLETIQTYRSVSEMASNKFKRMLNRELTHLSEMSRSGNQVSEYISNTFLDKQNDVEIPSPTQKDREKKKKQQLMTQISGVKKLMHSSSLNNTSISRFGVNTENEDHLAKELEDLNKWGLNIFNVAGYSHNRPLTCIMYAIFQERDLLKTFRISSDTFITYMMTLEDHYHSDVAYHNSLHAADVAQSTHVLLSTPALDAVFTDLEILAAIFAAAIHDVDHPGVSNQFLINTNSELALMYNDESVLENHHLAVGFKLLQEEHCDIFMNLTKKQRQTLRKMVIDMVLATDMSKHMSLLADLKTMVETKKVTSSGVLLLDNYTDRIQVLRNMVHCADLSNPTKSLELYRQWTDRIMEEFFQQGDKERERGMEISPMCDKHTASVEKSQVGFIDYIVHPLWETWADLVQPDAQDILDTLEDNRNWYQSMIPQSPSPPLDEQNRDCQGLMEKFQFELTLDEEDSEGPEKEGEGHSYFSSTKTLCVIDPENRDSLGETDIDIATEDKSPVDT
Sequence of Ubiquitin carboxyl-terminal hydrolase 1 (Homo sapiens) (O94782 whole entry, looked up): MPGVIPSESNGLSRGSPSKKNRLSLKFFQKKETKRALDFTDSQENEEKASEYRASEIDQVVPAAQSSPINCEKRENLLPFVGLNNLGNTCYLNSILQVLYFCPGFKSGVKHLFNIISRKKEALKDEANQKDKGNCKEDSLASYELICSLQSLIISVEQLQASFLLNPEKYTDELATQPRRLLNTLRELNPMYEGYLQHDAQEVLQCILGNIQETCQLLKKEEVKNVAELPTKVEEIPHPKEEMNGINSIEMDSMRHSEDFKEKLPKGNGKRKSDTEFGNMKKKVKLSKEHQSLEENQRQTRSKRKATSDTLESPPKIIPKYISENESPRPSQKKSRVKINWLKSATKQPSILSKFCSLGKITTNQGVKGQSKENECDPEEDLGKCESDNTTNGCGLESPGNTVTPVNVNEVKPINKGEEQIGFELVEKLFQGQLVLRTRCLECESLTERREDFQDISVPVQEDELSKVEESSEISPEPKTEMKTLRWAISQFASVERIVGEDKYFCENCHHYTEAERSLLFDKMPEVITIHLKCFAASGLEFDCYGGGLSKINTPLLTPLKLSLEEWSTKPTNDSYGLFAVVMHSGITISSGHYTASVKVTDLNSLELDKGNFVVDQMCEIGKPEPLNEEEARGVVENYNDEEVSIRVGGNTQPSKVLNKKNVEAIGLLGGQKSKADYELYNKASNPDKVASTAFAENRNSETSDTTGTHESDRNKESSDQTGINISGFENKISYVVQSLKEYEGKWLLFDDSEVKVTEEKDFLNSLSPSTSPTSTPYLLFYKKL
Sequence of Pyruvate kinase PKM (Homo sapiens) (P14618 whole entry, looked up): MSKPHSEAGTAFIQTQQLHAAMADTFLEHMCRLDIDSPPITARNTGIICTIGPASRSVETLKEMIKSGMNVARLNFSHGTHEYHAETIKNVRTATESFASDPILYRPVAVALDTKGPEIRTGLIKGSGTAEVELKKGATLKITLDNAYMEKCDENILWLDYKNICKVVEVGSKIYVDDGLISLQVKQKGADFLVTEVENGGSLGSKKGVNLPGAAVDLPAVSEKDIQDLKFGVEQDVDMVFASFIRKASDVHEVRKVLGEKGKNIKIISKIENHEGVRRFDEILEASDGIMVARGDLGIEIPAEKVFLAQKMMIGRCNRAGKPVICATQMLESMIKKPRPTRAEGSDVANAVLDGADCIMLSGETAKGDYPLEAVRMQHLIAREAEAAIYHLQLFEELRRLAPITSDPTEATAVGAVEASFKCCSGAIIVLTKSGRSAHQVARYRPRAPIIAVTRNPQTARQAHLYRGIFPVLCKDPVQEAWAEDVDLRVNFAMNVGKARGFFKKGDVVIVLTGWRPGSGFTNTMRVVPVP
Sequence of Alpha-galactosidase A (Homo sapiens) (P06280 whole entry, looked up): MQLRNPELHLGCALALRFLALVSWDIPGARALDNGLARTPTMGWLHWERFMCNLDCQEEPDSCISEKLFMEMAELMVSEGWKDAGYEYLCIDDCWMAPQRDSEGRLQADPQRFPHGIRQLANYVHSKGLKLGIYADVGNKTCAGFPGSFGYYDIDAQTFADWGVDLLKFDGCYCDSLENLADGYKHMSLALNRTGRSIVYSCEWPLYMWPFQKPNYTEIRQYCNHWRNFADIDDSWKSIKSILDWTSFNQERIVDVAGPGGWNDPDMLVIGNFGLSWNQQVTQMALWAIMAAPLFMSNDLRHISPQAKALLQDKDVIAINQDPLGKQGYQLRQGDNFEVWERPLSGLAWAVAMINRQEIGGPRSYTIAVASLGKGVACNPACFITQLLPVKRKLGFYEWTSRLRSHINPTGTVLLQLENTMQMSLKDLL
Sequence of Guanine nucleotide-binding protein G(i) subunit alpha-1 (Homo sapiens) (P63096 whole entry, looked up): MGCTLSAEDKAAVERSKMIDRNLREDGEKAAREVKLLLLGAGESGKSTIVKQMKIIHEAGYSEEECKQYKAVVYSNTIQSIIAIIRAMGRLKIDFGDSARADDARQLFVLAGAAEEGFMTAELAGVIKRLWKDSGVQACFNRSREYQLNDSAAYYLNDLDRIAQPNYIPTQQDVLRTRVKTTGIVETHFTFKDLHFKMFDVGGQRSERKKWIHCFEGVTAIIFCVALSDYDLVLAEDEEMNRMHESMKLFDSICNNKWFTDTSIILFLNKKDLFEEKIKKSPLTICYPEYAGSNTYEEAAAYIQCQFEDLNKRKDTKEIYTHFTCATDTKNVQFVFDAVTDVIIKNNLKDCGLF

CCCCCCCCCCCCC/C=C\[C@@H](O)[C@@H](N)CO
inactive: Potency [2] > 46 µM | Potency [3] | outcome [4] | Potency [5] | Potency [6] | Potency [8] | Potency [9] | outcome [10] | outcome [11] | outcome [12] | Potency [14] | Potency [15]
active: Potency [1] 15.8 µM | Potency [7] 10 µM | Potency [13] 50.1 µM

N[C@H](C(=O)O)[C@@H]1[C@@H](C(=O)O)C1(F)F
inactive: Potency [2] > 46 µM | Potency [16] | Potency [13] | Potency [14] | Potency [15]

N[C@@H](C(=O)O)c1ccc(C(=O)O)c(O)c1
inactive: Potency [1] | Potency [2] > 46 µM | Potency [16] | Potency [3] | Potency [13] | Potency [14]
active: Potency [15] 23.8 µM

CCCCCS(=O)(=O)CCCCCCCCCCn1c(-c2ccc(O)cc2)c(C)c2cc(O)ccc21
active: Potency [5] 0.631 µM
inactive: Potency [17] | Potency [15]

O=S(c1ccccc1)c1ccc2nnnn2n1 (stereo unspecified)
inactive: Potency [16] | outcome [18] | outcome [5] | outcome [17] | outcome [19] | outcome [20] | Potency [14] | Potency [15]
active: outcome [1]

Cc1c(C(=O)NN2CCCCC2)nn(-c2ccc(Cl)cc2Cl)c1-c1ccc(I)cc1
inactive: Potency [13] | Potency [14] | Potency [15]

COc1cc2c(cc1OC)-c1cc3nc4ccccc4nc3n1C(C)(C)C2
active: Potency [22] 12.6 µM
inactive: Potency [21] > 46 µM | Potency [2] > 46 µM | Potency [3] | Potency [14] | Potency [15]

CCCCN1CCC[C@@H]1CNC(=O)c1cc(C#N)c2ccccc2c1OC
inactive: Potency [21] > 46 µM | Potency [2] > 46 µM | Potency [16] | Potency [3] | Potency [13] | Potency [14] | Potency [15]

CN1CCN2c3ccccc3Cc3ccccc3[C@@H]2C1
inactive: activity, negative = inhibition ([23]; at 17.2 µM (top of the series)) 2.47% | activity, negative = inhibition ([23]; at 38 µM (top of the series)) -1.53% | Potency [21] > 46 µM and > 20.6 µM | Potency [2] > 46 µM and > 20.6 µM | Potency [16] | Potency [3] | outcome [4] | Potency [5] | Potency [6] | Potency [24] | outcome [10] | outcome [11] | outcome [12] | Potency [13] | Potency [14] | Potency [15]

Source: PubChem BioAssay (NCATS)
